Unmarked numbers belong to inactive results.

UniProt O00487, sequence (O00487 whole entry, the tested form may be a part): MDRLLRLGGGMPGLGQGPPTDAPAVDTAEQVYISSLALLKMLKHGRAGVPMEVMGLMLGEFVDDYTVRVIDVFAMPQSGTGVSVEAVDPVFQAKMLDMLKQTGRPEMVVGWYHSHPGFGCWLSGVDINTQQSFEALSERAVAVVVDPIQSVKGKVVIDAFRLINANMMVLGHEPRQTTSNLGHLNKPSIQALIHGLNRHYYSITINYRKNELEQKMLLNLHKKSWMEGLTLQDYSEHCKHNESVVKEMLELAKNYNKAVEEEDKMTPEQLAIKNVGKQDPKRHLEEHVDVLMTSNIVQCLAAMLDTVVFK

The target in the test is UniProt O00487. The experiment in a line: log2 ratio of Biotin-Ahx-Ub-VS probe labelling (fragment/DMSO); higher = less target engagement (more negative = stronger competition), active = hit call of the paper (q ≤ 0.05, log2 ratio ≤ -1). The conditions noted are these: compound concentration: 200 uM; treatment time: 3 h. In a few lines:
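Global-median-normalised Spectronaut label-free quantities were compared by unpaired t-test, and values are average log2 ratios of fragment over vehicle. Only proteins with ≥2 unique peptides were used. HEK293T lysate (495 µg per sample) was treated in triplicate with fragment at 200 µM or vehicle for 3 h and then with Biotin-Ahx-Ub-VS at 0.5 µM final for 1 h. Labelled DUBs were then NeutrAvidin-enriched, digested with LysC and trypsin, and run by diaPASEF LC-MS/MS.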
On to `CNC(=O)C1CCN(C(=O)CCl)CC1`, for which the “log2 ratio of Biotin-Ahx-Ub-VS probe labelling” value (from here on “log2 ratio”) is 0.144.

Take `O=C(CCl)Nc1cccc(NC(=O)c2ccccc2)c1`: the “log2 ratio” value is 0.00956.

Regarding `Cc1ccc(N2CCC(NC(=O)CCl)C2=O)cc1` (stereo not given), the “log2 ratio” value is -0.129.

Consider `Cc1cccc(C(CNC(=O)CCl)N2CCOCC2)c1.Cl` (stereo not given), for which the “log2 ratio” value is 0.181.

Consider `O=C(CCl)N1CCC(C(O)c2ccc(F)cc2)CC1` (stereo not given), for which the “log2 ratio” value was 0.0841.

Take `Cc1ccccc1C1(CNC(=O)CCl)CCOCC1`: the “log2 ratio” value is -0.115.

As for `CC(O)CC1CCN(C(=O)CCl)CC1` (stereo not given), the “log2 ratio” value was -0.189.

For `COc1cc(Cl)c(C)cc1NC(=O)CCl`, the “log2 ratio” value is -0.246.

For `Cl.O=C(CCl)NCCN1CCc2ccccc21`, the “log2 ratio” value is -0.255.

In the case of `CN(C)S(=O)(=O)c1ccccc1CNC(=O)CCl`, the “log2 ratio” value is 0.0834.

Take `CN1c2ccccc2C(NC(=O)CCl)CS1(=O)=O` (stereo not given): the “log2 ratio” value is -0.206.

With `CNC(=O)Cn1cc(NC(=O)CCl)cn1`, the “log2 ratio” value is -0.0928.

On to `Cc1ccc(N(CCC#N)C(=O)CCl)cc1C`, for which the “log2 ratio” value is -0.246.

For `Cc1cccc(N2CCC(NC(=O)CCl)C2=O)c1` (stereo not given), the “log2 ratio” value was 0.133.

Consider `Cc1ccc(CC(NC(=O)CCl)c2ccccn2)cc1.Cl` (stereo not given), for which the “log2 ratio” value is 0.244.

As for `O=C(CCl)N[C@H]1CCS(=O)(=O)c2ccccc21`, the “log2 ratio” value is -0.0201.

For the compound `O=C(CCl)N1CCC(c2noc3cc(F)ccc23)CC1`, the “log2 ratio” value was -0.0622.

Regarding `C/C(=C\CNC(=O)CCl)c1cnn(C)c1.Cl`, the “log2 ratio” value was -0.0232.

With `CN(C)C(=O)c1ccc(CNC(=O)CCl)cc1`, the “log2 ratio” value is -0.101.

As for `Cc1nc(CNC(=O)CCl)c2ccccn12.Cl`, the “log2 ratio” value is 0.0442.

On to `O=C(CCl)NC1(c2ccc3c(c2)OCCO3)CCCC1`, for which the “log2 ratio” value is -0.176.

Consider `N#Cc1ccc(CNC(=O)CCl)cc1`, for which the “log2 ratio” value is -0.00705.

Take `CC(NC(=O)CCl)c1cc2n(n1)CCCC2.Cl` (stereo not given): the “log2 ratio” value was -0.00796.

In the case of `O=C(CCl)N1CC=C(c2c[nH]c3ccccc23)CC1`, the “log2 ratio” value was -0.0429.

As to `CCN1C(=O)C2CN(C(=O)CCl)CCN2C1=O` (stereo not given), the “log2 ratio” value was 0.00662.

Consider `NC(=O)C1CCCN(C(=O)CCl)C1` (stereo not given), for which the “log2 ratio” value is -0.0923.

On to `CC(=O)C1CCCCN1C(=O)CCl` (stereo not given), for which the “log2 ratio” value is -0.0675.

`CC1CCc2onc(CNC(=O)CCl)c2C1` (stereo not given): the “log2 ratio” value is 0.0127.

Turning to `CCC1c2ccsc2CCN1C(=O)CCl` (stereo not given), the “log2 ratio” value is -0.0357.

On to `O=C(O)C1Cc2ccccc2CN1C(=O)CCl` (stereo not given), for which the “log2 ratio” value was -0.262.

With `Cl.O=C(CCl)N[C@H]1C[C@@H](n2cccn2)C1`, the “log2 ratio” value was 0.0109.

In the case of `O=C(CCl)N1CCc2sccc2C1`, the “log2 ratio” value is 0.0182.

On to `CC(NC(=O)CCl)c1csc(-c2ccccc2)n1.Cl` (stereo not given), for which the “log2 ratio” value is -0.213.

Take `Cc1ccc(N(C(=O)CCl)C2C=CS(=O)(=O)C2)cc1` (stereo not given): the “log2 ratio” value was 0.0368.

Consider `O=C(CCl)NCc1ccc(Cl)cc1`, for which the “log2 ratio” value is -0.0216.

Source of the values: the supplement of paper PMC11732987, “Enantioselective OTUD7B fragment discovery through chemoproteomics screening and high-throughput optimisation” (Communications Chemistry, 2025).
